Assay results: PubChem BioAssay (NCI)
The panel holds about 79,000 compounds, 15% with a hit somewhere; the sample as a whole holds those more often. Active and inactive are the calls of the source. No stated cut-off is given here; in the data, active means growth inhibition above about 70%; inactive means the rest.

Key:
[1] = NCI Yeast Anticancer Drug Screen. Data for the rad50 strain (AID 155);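 further: 0% = growth of vehicle-only cultures of the same strain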; conditions: S. cerevisiae rad50 strain growth inhibition, active compounds read high
How it was run: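 Yeast carrying a defined DNA repair defect were exposed to test compounds, and growth was compared with vehicle-treated controls to give percent inhibition.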

[2] = NCI Yeast Anticancer Drug Screen. Data for the mec2-1 strain (AID 157); conditions: S. cerevisiae mec2-1 strain, active compounds read high
How it was run: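 Test agents were screened against the mec2-1 yeast strain, with defined DNA repair or cell cycle alteration. Growth was scored as inhibition against vehicle-only controls.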

[3] = NCI Yeast Anticancer Drug Screen. Data for the sgs1 mgt1 strain (AID 161);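 further: 0% = growth of cultures given vehicle only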; conditions: S. cerevisiae sgs1 mgt1 strain, active compounds read high
How it was run: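 Mutant yeast exposed to compound; growth scored against vehicle-only wells.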

[4] = NCI Yeast Anticancer Drug Screen. Data for the cln2 rad14 strain (AID 165);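 further: 0% = growth equal to vehicle treated cultures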; conditions: S. cerevisiae cln2 rad14 strain, active compounds read high
How it was run: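 Growth of compound-exposed yeast (cln2 rad14 genotype) measured and expressed as inhibition relative to vehicle.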

[5] = NCI Yeast Anticancer Drug Screen. Data for the bub3 strain (AID 167); conditions: S. cerevisiae bub3 mutant strain, active compounds read high
How it was run: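 Compounds were applied to a genetically altered yeast strain carrying a cell-cycle control defect. Growth inhibition was scored against vehicle-treated controls.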

[6] = NCI Yeast Anticancer Drug Screen. Data for the mlh1 rad18 strain (AID 175); conditions: S. cerevisiae mlh1 rad18 strain growth inhibition, active compounds read high
How it was run: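 In this whole-cell yeast screen, a strain with altered DNA damage repair is challenged with compound, and its growth is measured against matched vehicle-treated controls.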

[7] = at 5.0 µM (retest, dose inferred, filed as 0.5)
[8] = at 50.0 µM (retest, dose inferred, filed as 5.0)

Measured: growth inhibition

Cc1ccc2[nH]cc(CC(=O)O)c2c1
active: [1]; [7] 95% | [1]; [8] 99% | [2]; [7] 97% | [2]; [8] 100% | [3]; [7] 99% | [3]; [8] 100% | [4]; [8] 99% | [5]; [7] 99% | [5]; [8] 100% | [6]; [7] 85% | [6]; [8] 99%
inactive: [4]; [7] 42%

CN(C)c1cc(N)c(Cc2c(N)cc(N(C)C)cc2Cl)c(Cl)c1
inactive: [1]; [7] 5% | [2]; [7] -2% | [3]; [7] -4% | [4]; [7] 8% | [5]; [7] 6% | [6]; [7] 1%
active: [1]; [8] 97% | [2]; [8] 97% | [3]; [8] 98% | [4]; [8] 96% | [5]; [8] 97% | [6]; [8] 97%

CC(=O)Oc1c(Br)cc(Br)cc1C(OC(C)=O)OC(C)=O
inactive: [1]; [7] 20% | [2]; [7] 8% | [3]; [7] 19% | [4]; [7] 3% | [4]; [8] 52% | [5]; [7] 6% | [6]; [7] -5%
active: [1]; [8] 96% | [2]; [8] 87% | [3]; [8] 99% | [5]; [8] 99% | [6]; [8] 93%

CCC(CC)(c1ccccc1)C(O)c1ccccc1 (centres undefined)
active: [1]; [8] 94% | [2]; [8] 98% | [3]; [8] 98% | [4]; [8] 95% | [5]; [8] 94% | [6]; [8] 96%
inactive: [1]; [7] 11% | [2]; [7] -1% | [3]; [7] 6% | [4]; [7] 7% | [5]; [7] 6% | [6]; [7] 2%

Clc1ccc(-n2ncc3c(Cl)nc(Cl)nc32)cc1
active: [1]; [7] 98% | [1]; [8] 99% | [2]; [7] 99% | [2]; [8] 99% | [3]; [7] 100% | [3]; [8] 99% | [4]; [7] 97% | [4]; [8] 98% | [5]; [7] 99% | [5]; [8] 99% | [6]; [7] 99% | [6]; [8] 99%

Cc1ccccc1N=NC(C#N)C#N
active: [1]; [7] 82% | [1]; [8] 99% | [2]; [8] 100% | [3]; [7] 85% | [3]; [8] 100% | [4]; [8] 99% | [5]; [8] 100% | [6]; [7] 78% | [6]; [8] 99%
inactive: [2]; [7] 40% | [4]; [7] 39% | [5]; [7] 68%

CCC(C)(CC)c1ccc(O)cc1
active: [1]; [8] 78% | [3]; [8] 77% | [6]; [8] 76%
inactive: [1]; [7] 14% | [2]; [7] -1% | [2]; [8] 45% | [3]; [7] -3% | [4]; [7] -2% | [4]; [8] 23% | [5]; [7] 0% | [5]; [8] 44% | [6]; [7] 33%

CSS(C)(=O)=O
inactive: [1]; [7] 59% | [2]; [7] 6% | [3]; [7] 10% | [4]; [7] -4% | [5]; [7] -1% | [6]; [7] 3%
active: [1]; [8] 98% | [2]; [8] 99% | [3]; [8] 99% | [4]; [8] 98% | [5]; [8] 99% | [6]; [8] 95%

COc1ccc(/C(C#N)=C/c2cccc(N)c2)cc1
inactive: [1]; [7] 6% | [1]; [8] 16% | [2]; [7] 3% | [2]; [8] 10% | [3]; [7] 1% | [3]; [8] 27% | [4]; [7] 2% | [4]; [8] 2% | [5]; [7] 13% | [5]; [8] 42% | [6]; [7] -30% | [6]; [8] 12%

NCCN1C(=O)CNC1=S
inactive: [1]; [7] -23% | [1]; [8] 30% | [2]; [7] -1% | [2]; [8] -4% | [3]; [7] 3% | [3]; [8] 3% | [4]; [7] 0% | [4]; [8] -3% | [5]; [7] -1% | [5]; [8] -5% | [6]; [7] 10% | [6]; [8] 17%

CC(=O)Oc1ccc(OC(C)=O)c2c1CC=CC2
inactive: [1]; [7] 3% | [1]; [8] 2% | [2]; [7] -1% | [2]; [8] 1% | [3]; [7] 2% | [3]; [8] 10% | [4]; [7] 0% | [4]; [8] 11% | [5]; [7] 4% | [5]; [8] 8% | [6]; [7] -20% | [6]; [8] 2%

CC1C2c3ccccc3C(c3ccccc32)C1CO (centres undefined)
inactive: [1]; [7] 11% | [2]; [7] 1% | [2]; [8] 61% | [3]; [7] 6% | [4]; [7] 4% | [5]; [7] -4% | [6]; [7] -44%
active: [1]; [8] 88% | [3]; [8] 77% | [4]; [8] 71% | [5]; [8] 74% | [6]; [8] 80%

N#CC(c1ccccc1)C(c1ccccc1)c1ccccc1 (centres undefined)
inactive: [1]; [7] 13% | [1]; [8] 67% | [2]; [7] 9% | [3]; [7] 9% | [4]; [7] 20% | [4]; [8] 55% | [5]; [7] 13% | [6]; [7] -24%
active: [2]; [8] 89% | [3]; [8] 92% | [5]; [8] 87% | [6]; [8] 80%

C/C(=N\Nc1ccc(Cl)cc1)C(=O)O
inactive: [1]; [7] 17% | [2]; [7] -2% | [3]; [7] 14% | [4]; [7] 8% | [5]; [7] 29% | [6]; [7] -29%
active: [1]; [8] 97% | [2]; [8] 98% | [3]; [8] 99% | [4]; [8] 98% | [5]; [8] 99% | [6]; [8] 96%

Cc1cc(C(=O)c2ccccc2Cl)ccc1O
active: [1]; [8] 98% | [2]; [8] 99% | [3]; [8] 98% | [4]; [8] 98% | [5]; [8] 99% | [6]; [8] 98%
inactive: [1]; [7] 10% | [2]; [7] -5% | [3]; [7] 3% | [4]; [7] -2% | [5]; [7] -3% | [6]; [7] 10%

CN(C)c1ccc(SC#N)cc1
active: [1]; [8] 92% | [2]; [8] 85% | [3]; [8] 86% | [5]; [8] 95% | [6]; [8] 87%
inactive: [1]; [7] -4% | [2]; [7] 2% | [3]; [7] -2% | [4]; [7] 3% | [4]; [8] 51% | [5]; [7] 16% | [6]; [7] -20%

CCCCC(CC)CNC(=O)CI (centres undefined)
inactive: [1]; [7] 11% | [1]; [8] 66% | [2]; [7] -2% | [2]; [8] 22% | [3]; [7] 6% | [4]; [7] 9% | [4]; [8] 6% | [5]; [7] 9% | [6]; [7] -13% | [6]; [8] 51%
active: [3]; [8] 73% | [5]; [8] 76%

[O-][n+]1cccc2cccc(O)c21
inactive: [1]; [7] 2% | [1]; [8] 61% | [2]; [7] -1% | [2]; [8] 16% | [3]; [7] 1% | [3]; [8] 48% | [4]; [7] -3% | [4]; [8] 2% | [5]; [7] 1% | [5]; [8] 20% | [6]; [7] -12% | [6]; [8] 49%

CC(=O)c1ccc2c(c1)sc1cc(C(C)=O)ccc12
inactive: [1]; [7] 30% | [2]; [7] 15% | [3]; [7] 8% | [4]; [7] 9% | [5]; [7] 15% | [6]; [7] 23%
active: [1]; [8] 98% | [2]; [8] 98% | [3]; [8] 99% | [4]; [8] 97% | [5]; [8] 99% | [6]; [8] 98%

CC(O)C(=O)NCCc1ccccc1 (centres undefined)
inactive: [1]; [7] 8% | [1]; [8] 4% | [2]; [7] -3% | [2]; [8] -2% | [3]; [7] -1% | [3]; [8] 1% | [4]; [7] 2% | [4]; [8] 3% | [5]; [7] -1% | [5]; [8] -2% | [6]; [7] 4% | [6]; [8] 10%

CSC(SC)=C(C#N)C(=O)Nc1cccc(Cl)c1
active: [1]; [7] 78% | [1]; [8] 97% | [2]; [8] 99% | [3]; [8] 99% | [4]; [8] 98% | [5]; [8] 99% | [6]; [8] 97%
inactive: [2]; [7] 62% | [3]; [7] 65% | [4]; [7] 39% | [5]; [7] 65% | [6]; [7] 56%

COc1ccc(N=NC(C#N)C#N)cc1
inactive: [1]; [7] 32% | [2]; [7] 6% | [3]; [7] 24% | [4]; [7] 2% | [5]; [7] 1% | [6]; [7] -10%
active: [1]; [8] 95% | [2]; [8] 97% | [3]; [8] 98% | [4]; [8] 96% | [5]; [8] 98% | [6]; [8] 96%

CC(=O)Nc1nc(-c2ccccc2)cs1
inactive: [1]; [7] 1% | [1]; [8] 23% | [2]; [7] -4% | [2]; [8] 4% | [3]; [7] -2% | [3]; [8] 23% | [4]; [7] 7% | [4]; [8] -5% | [5]; [7] -1% | [5]; [8] 6% | [6]; [7] -11% | [6]; [8] 2%

O=c1c2ccccc2ncn1O
active: [1]; [8] 93% | [3]; [8] 98% | [5]; [8] 89% | [6]; [8] 81%
inactive: [1]; [7] -1% | [2]; [7] 1% | [2]; [8] 54% | [3]; [7] 8% | [4]; [7] 10% | [4]; [8] 21% | [5]; [7] 5% | [6]; [7] -12%

OCCNC(c1ccc(Cl)cc1)C(O)c1ccc(Cl)cc1 (centres undefined)
inactive: [1]; [7] 5% | [1]; [8] 62% | [2]; [7] -3% | [2]; [8] 13% | [3]; [7] 0% | [4]; [7] 11% | [4]; [8] 8% | [5]; [7] 6% | [5]; [8] 55% | [6]; [7] -4% | [6]; [8] 59%
active: [3]; [8] 77%

O=C1c2ccccc2-c2ccc(O)cc21
active: [1]; [8] 95% | [2]; [8] 84% | [3]; [8] 93% | [5]; [8] 87% | [6]; [8] 90%
inactive: [1]; [7] 58% | [2]; [7] 17% | [3]; [7] 28% | [4]; [7] 10% | [4]; [8] 69% | [5]; [7] 10% | [6]; [7] -11%

CCCCNC(=O)C(C)O (centres undefined)
inactive: [1]; [7] 5% | [1]; [8] 23% | [2]; [7] 0% | [2]; [8] 3% | [3]; [7] 0% | [3]; [8] 4% | [4]; [7] 5% | [4]; [8] 0% | [5]; [7] 1% | [5]; [8] -2% | [6]; [7] 3% | [6]; [8] 8%
